D1 mod: allosterically modulates the human D1 dopamine receptor; HEK293 D1, CRE-luciferase, dopamine EC30 potentiation; actives deviate in either direction; B-score at 10 µM; 5.9% of 58,000 active; AID 641;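 active = luminescence count or its row- and column-corrected plate score outside the 99.7% band of the plate's sample wells, on either side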
BAP1 block: blocks human BAP1 ubiquitin-AMC hydrolysis; 0.48% of 72,000 active; calls only at 20 µM; recombinant BAP1, Ub-AMC hydrolysis fluorescence kinetic; stronger effect = lower value; Q92560;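 active = activity remaining at or below 50% of control, provided the compound also passes the data quality filters; inactive = the rest, including low values that fail the filters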
DAT uptake mod: human DAT dopamine uptake with cocaine, either direction; Q01959; LLC-PK1 hDAT cells, [14C]-dopamine uptake with cocaine IC80; actives deviate in either direction; B-score at 10 µM; 1.3% of 110,000 active; AID 449768;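 active = Z score or B-score, a plate-position-corrected score, falls beyond the plate's 99.7% confidence bounds, in either direction; inactive = both scores lie inside the 99.7% bounds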
Target sequence (Q01959 whole entry, looked up): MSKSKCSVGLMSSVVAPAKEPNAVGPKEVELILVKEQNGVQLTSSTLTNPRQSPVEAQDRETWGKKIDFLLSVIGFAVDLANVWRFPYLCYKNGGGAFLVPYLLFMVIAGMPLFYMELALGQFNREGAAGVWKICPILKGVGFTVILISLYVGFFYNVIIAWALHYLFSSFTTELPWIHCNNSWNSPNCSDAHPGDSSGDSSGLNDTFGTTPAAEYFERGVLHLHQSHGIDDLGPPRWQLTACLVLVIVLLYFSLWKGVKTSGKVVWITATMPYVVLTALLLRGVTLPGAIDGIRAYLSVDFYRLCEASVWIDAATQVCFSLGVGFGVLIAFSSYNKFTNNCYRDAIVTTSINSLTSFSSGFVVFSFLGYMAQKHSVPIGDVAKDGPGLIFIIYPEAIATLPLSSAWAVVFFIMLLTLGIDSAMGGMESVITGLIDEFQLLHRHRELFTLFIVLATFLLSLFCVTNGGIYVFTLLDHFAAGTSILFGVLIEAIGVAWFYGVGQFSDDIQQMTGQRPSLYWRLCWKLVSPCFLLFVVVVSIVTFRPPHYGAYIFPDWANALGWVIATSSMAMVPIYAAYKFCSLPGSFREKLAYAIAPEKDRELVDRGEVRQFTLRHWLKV
Each line names hits and unclear results; the compound was inactive in the other large screens. Only a selection was taken, and hits are over-represented in it overall.

N#Cc1nc(-c2ccco2)oc1N1CCN(C(c2ccccc2)c2ccccc2)CC1	none (not shown: BAP1 block)
CCOc1ccc(NC(=O)C(C)SC(N)=O)cc1 (stereo not drawn)	D1 mod -2.64
O=C(Nc1ccccc1F)c1cc2ccccc2oc1=O	none (no result: D1 mod, DAT uptake mod)
C=CCn1c(=N)n(CC(O)c2ccc(C)cc2)c2ccccc21 (stereo not drawn)	none (no result: D1 mod, DAT uptake mod)
Cc1ccnc(NC(=O)Nc2cccc(F)c2)c1	D1 mod -5.3
COc1ccc(-c2ccc(Nc3ccc(C(=O)N4CCOCC4)cc3)nn2)cc1OC	none (no result: D1 mod, BAP1 block)
Cn1ccnc1SCC(=O)Nc1ccc2ccccc2c1	D1 mod -6.6
Cn1c(=O)[nH]c(=O)c2c1nc(SCCO)n2CCc1ccccc1	none (no result: D1 mod, DAT uptake mod)
Cc1cc(C)c2cc(C#N)c(SCC(=O)NCc3ccco3)nc2c1	none (not shown: D1 mod, BAP1 block)
Nc1ccc(-c2nc3ccc(N)cc3o2)cc1	D1 mod -3.1 (not shown: BAP1 block)
CCOC(=O)CSc1nc2c(sc(=S)n2-c2ccccc2OC)c(=O)n1Cc1ccco1	DAT uptake mod -4.3 (no result: D1 mod, BAP1 block)
COc1ccc(OC)c(C2/C(=C(\O)c3ccc4c(c3)OCCO4)C(=O)C(=O)N2CCCN(C)C)c1 (stereo not drawn)	none (no result: DAT uptake mod)
COc1cccc(NC2=NC3(CCCCC3)N=C(N)N2)c1	D1 mod -2.7
Cc1ccc(C)c(N2CCN(C(=O)CNS(=O)(=O)c3cccs3)CC2)c1	DAT uptake mod 1.68 (no result: D1 mod, BAP1 block)
COc1ccc(NC(=O)c2cc3ccccn3n2)cc1	D1 mod -4.74
CCOc1cc(C2C(C(=O)OC)=C(C)NC3=C2C(=O)CC(c2ccc(OC)cc2)C3)cc(Br)c1O (stereo not drawn)	none (no result: D1 mod, DAT uptake mod)
Cc1cccc(N2CCN(C(=O)c3ccc4ncsc4c3)CC2)c1C	DAT uptake mod 2.5 (no result: D1 mod, BAP1 block)
CCC(C)Sc1nc2c(c(=O)[nH]c(=O)n2C)n1Cc1ccc(Cl)cc1 (stereo not drawn)	none
CC1=CC(C)(C)N(C(=O)Nc2cccc(Cl)c2)c2cc(C)c(C)cc21	none (no result: D1 mod, DAT uptake mod)
CC(C)n1c(-c2ccc(N(C)C)cc2)nc2ccccc21	D1 mod -4.6
Cc1cc(C(=O)O)cc(S(=O)(=O)N2CCOCC2)c1C	none
COc1ccc(-c2cc(C(=O)N3CCCc4ccccc43)no2)cc1OC	none
CCOc1ccccc1C(=O)NCc1ccc2c(c1)OCO2	none
C=CCn1c2ccccc2c2nnc(SCCCn3c(=O)[nH]c4ccccc43)nc21	DAT uptake mod 3.7 (no result: BAP1 block)
Cc1cccc(N2C(=O)C(Cl)=C(NC3CCCCC3)C2=O)c1C	none (no result: D1 mod, DAT uptake mod)
CCCc1ccc(OCCNC(=O)c2ccc3ccccc3n2)cc1	none (no result: D1 mod, DAT uptake mod)
CCC(=O)Nc1ccc2c(c1)ncn2-c1ccc(OC)cc1	DAT uptake mod 2.9 (no result: D1 mod, BAP1 block)
COc1ccccc1N1CCN(CC(O)COc2ccc(C(C)C)c(C)c2)CC1 (stereo not drawn)	none (no result: D1 mod, DAT uptake mod)
O=C(CN1CCN(c2ccccc2)CC1)Nc1c(C(=O)C2CC2)oc2ccccc12	none
CCCc1[nH]n(-c2nc3ccccc3s2)c(=O)c1C=NCC(C)C	DAT uptake mod 4.45 (no result: D1 mod, BAP1 block)
COC(=O)c1ccc(CSc2ncnc3c2oc2ccccc23)o1	none
CCC(C)Nc1nc2c(c(=O)[nH]c(=O)n2C)n1Cc1cccc(C)c1 (stereo not drawn)	none (no result: D1 mod, DAT uptake mod)
O=C(CSc1ccc2nnc(-c3ccc(Cl)cc3)n2n1)N1CCCC1	D1 mod 5.64
C=CCn1c(SCC(=O)NCC2CCCO2)nc2scc(-c3ccco3)c2c1=O (stereo not drawn)	DAT uptake mod 2.6
c1ccc2c(c1)ncn2-c1ncnc2sc3c(c12)CCCC3	none (no result: D1 mod, BAP1 block)
CCCCNC(=O)[C@@H]1CC=C[C@@H]2CCN(Cc3ccc(Cl)c(Cl)c3)C(=O)[C@@H]21	none (no result: D1 mod, BAP1 block)
COC(=O)C1=C(C)N(C)C(=S)NC1c1ccc(OC)c(OC)c1 (stereo not drawn)	none (no result: D1 mod, DAT uptake mod)
Cn1ncc([N+](=O)[O-])c1CC(=O)O	none (no result: D1 mod, DAT uptake mod)
Cc1cc(C)c2ccc(C=Cc3ccccc3[N+](=O)[O-])nc2c1O	none (no result: D1 mod, DAT uptake mod)
CCCN1Cc2cccc(C(=O)Nc3cc(OC)cc(OC)c3)c2C1=O	none
Cc1nc(CSc2ccc(Cl)cc2)cc(NCc2ccccc2)n1	none (no result: D1 mod, BAP1 block)
COc1ccc2oc(=Nc3ccccc3C)c(C(=O)NC(C)=O)cc2c1	none (no result: D1 mod, DAT uptake mod)
CCC1(COC(NC(=O)c2cccnc2)(C(F)(F)F)C(F)(F)F)COC1	D1 mod -7
COc1ccc(Oc2coc3c(CN4CCOCC4)c(O)ccc3c2=O)cc1	DAT uptake mod -7.4 (no result: D1 mod, BAP1 block)
CCOC(=O)c1cnn(-c2sc(C(=O)OCC)c(C)c2C(=O)OCC)c1N	DAT uptake mod -2.5 (not shown: BAP1 block)
Cc1ccc2nc(-c3cc(N)cc(N)c3)oc2c1	none (no result: D1 mod, BAP1 block)
CCOC(=O)c1sc(=S)n(C)c1C	none (no result: D1 mod, BAP1 block)
COc1ccc(NC(=O)c2cc3nc(-c4ccc(OC)c(OC)c4)cc(C(F)(F)F)n3n2)cc1OC	none (no result: D1 mod, DAT uptake mod)
CC12CC3CC(C1)CC(NC(=O)c1ccc4ccccc4n1)(C3)C2	none (no result: D1 mod, DAT uptake mod)
CCn1c(=O)c2cc(S(=O)(=O)NCc3ccccc3)ccc2n(CC)c1=O	none
O=S(=O)(c1cccc(-c2nc3n(n2)Cc2ccccc2-3)c1)N1CCCCC1	none (no result: D1 mod, BAP1 block)
NC(=O)C1CCN(c2ncnc3c2c(-c2ccccc2)cn3-c2ccccc2)CC1	D1 mod -3.79
CC1CCCC(C)N1C(=O)c1cccc2c1-c1ccccc1/C2=N/O (stereo not drawn)	DAT uptake mod 3.95 (no result: D1 mod, BAP1 block)
O=[N+]([O-])c1cccc(N2COc3ccc4ccccc4c3C2)c1	none (no result: D1 mod, DAT uptake mod)
COc1ccc2noc3c2c1C(=O)c1ccccc1-3	D1 mod 5.05 (no result: DAT uptake mod)
COCCN1C(=O)C(=O)/C(=C(/O)c2ccccc2)C1c1cc(OC)ccc1OC (stereo not drawn)	none (no result: D1 mod, DAT uptake mod)
CC(=O)C1=C(O)C(=O)N(CC2CCCO2)C1c1ccccc1 (stereo not drawn)	none (no result: D1 mod, DAT uptake mod)
Cc1ccccc1NC(=O)N1CCCC(c2nc(-c3ccc(F)cc3)no2)C1 (stereo not drawn)	DAT uptake mod 3
CCC(c1nnnn1Cc1ccccc1)N(Cc1ccco1)Cc1cc2cc(OC)ccc2[nH]c1=O (stereo not drawn)	DAT uptake mod 3.4 (not shown: D1 mod, BAP1 block)
Cc1nn(-c2ccccc2)c(C)c1Sc1ccc(Br)cc1	none (no result: D1 mod, DAT uptake mod)
Cc1ccc(Nc2nc(C3CC3)cs2)cc1	D1 mod -4.9 (no result: DAT uptake mod)
O=C1c2ccccc2-c2onc3ccc(Sc4ccccc4)c1c23	none (no result: D1 mod, DAT uptake mod)
COc1cc2ccccc2cc1C(=O)Nc1cccnc1	none (no result: D1 mod)
CCOc1ccc(NC(=O)CSc2nnc(-c3ccccn3)n2N)cc1	none (no result: BAP1 block)
Cc1nc(NCCCn2ccnc2)c2ccccc2n1	none (no result: D1 mod)
O=C1c2ccccc2-c2cc(Cl)nc3ccc(Nc4ccccc4)c1c23	none (no result: D1 mod, DAT uptake mod)
CCCCn1nnc(NC(=O)c2ccc(-c3ccccc3)cc2)n1	none (not shown: BAP1 block)
Cc1csc(NC(=O)c2ccc(Br)cc2)n1	none (no result: D1 mod, DAT uptake mod)
COc1cc(C2NC(=O)NC(C)=C2C(=O)OCCC#N)ccc1O (stereo not drawn)	none (no result: D1 mod, DAT uptake mod)
COc1cc2ccccc2cc1C(=O)Nc1nc(-c2ccc(I)cc2)cs1	none (no result: D1 mod, DAT uptake mod)
O=C(CN1CCN(S(=O)(=O)c2ccc(Br)cc2)CC1)Nc1ccccc1F	none
CN(Cc1ccccc1)Cc1nc2c(c(=O)n(C)c(=O)n2C)n1Cc1ccc(F)cc1	none
COc1ccc(/C=N\n2nnc3ccccc32)cc1	D1 mod -3.85
CCOC(=O)N1CCN(C(=O)CCCn2c(=O)[nH]c3ccccc3c2=O)CC1	none
CCCCCn1c(N2CCN(Cc3ccccc3)CC2)nc2c1c(=O)[nH]c(=O)n2C	DAT uptake mod 3
CC12COC3(C(=O)Nc4cccc(Cl)c4)CC1CCC32C (stereo not drawn)	none (no result: D1 mod, DAT uptake mod)
